Consider 17 compounds from PubChem BioAssay (Tox21).

The nature of experiment [1]: qHTS assay to identify small molecule agonists of the hypoxia (HIF-1) signaling pathway - cell viability counter screen (AID 1224844; calls by dose curve; note: nearly all actives have a fitted effect of over 50% in size; note: potency is the fitted concentration of half-maximal effect). The gist of the method: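 HRE-bla ME-180 cells in medium with 0.5% dialyzed FBS were preincubated 5 hrs at 37C, exposed to compounds for 17 hrs, then viability was read as CellTiter-Glo luminescence after 30 min at room temperature, in the reporter wells.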
(In general: Quantitative high-throughput screening tests each substance at several concentrations.)

A short description of experiment [2]: qHTS assay to identify small molecule antagonists of the estrogen related receptor (ERR) signaling pathway from Tox21 library (AID 1224848). Note: nearly all actives have a fitted effect of over 50% in size. Note: potency is the fitted concentration of half-maximal effect. The gist of the method:
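ERR reporter cell line (from NTP) seeded 2,000 cells/well, rested 6 h at 37 C/5% CO2, then pin-dosed with compounds in DMSO. After 18 h at 37 C, ONE-Glo added; luminescence read after 30 min at room temperature.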

Experiment [3] can be described thus: qHTS assay to identify small molecule agonists of the estrogen related receptor (ERR) signaling pathway from Tox21 library (AID 1224849; calls by dose curve; note: nearly all actives have a fitted effect of over 15% in size). The note with it: ERR reporter cell line, ONE-Glo luciferase, 18 h. The gist of the method:
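ERR reporter cell line (NTP) seeded, rested 6 h at 37 C/5% CO2, then pinned with Tox21 compounds in DMSO. After 18 h at 37 C, ONE-Glo luciferase luminescence was read following 30 min at room temperature.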

Experiment [4] can be described thus: qHTS RealTime-Glo MT Cell Viability Assay in HepG2 cells - 24 hour (AID 1224867). Note: nearly all actives have a fitted effect of over 50% in size. Note: potency is the fitted concentration of half-maximal effect. The gist of the method: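 Compound treatment began 5 h after plating HepG2 cells (600/well) with NanoLuc luciferase and prosubstrate. Plates stayed at 37 C for 40 h; luminescence was captured at six time points, 0 h through 40 h.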
Experiment [5] in a line: qHTS RealTime-Glo MT Cell Viability Assay in HEK293 cells - 32 hour (AID 1224868). Note: nearly all actives have a fitted effect of over 50% in size. Note: potency is the fitted concentration of half-maximal effect. The gist of the method: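 Quantitative high-throughput screen of the Tox21 10K library in HEK293: cells and RealTime-Glo reagents plated together, compound added at 5 h, luminescence monitored through 40 h at 37 C.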
Experiment [6] in a line: A CellTox Green Cytotoxicity Assay to monitor cytotoxicity in HEK293 cells - 0 hour (AID 1224869). Note: nearly all actives have a fitted effect of over 50% in size. In short, it runs like this:
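HEK293 cells premixed with CellTox Green dye were seeded at 600 cells/well and left 5 h at 37 C/5% CO2 before pin transfer of 23 nL compound in DMSO. Fluorescence from dye bound to dead-cell DNA was read during 40 h treatment.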

The nature of experiment [7]: qHTS RealTime-Glo MT Cell Viability Assay in HepG2 cells - 40 hour (AID 1224870). Note: nearly all actives have a fitted effect of over 50% in size. Note: potency is the fitted concentration of half-maximal effect. The gist of the method: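 HepG2 cells (600/well) mixed with RealTime-Glo MT reagent, settled 5 h at 37 C/5% CO2 before compound addition. Nonlytic NanoLuc luminescence from viable-cell prosubstrate reduction read repeatedly during 40 h treatment at 37 C.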
Experiment [8] in a line: qHTS assay to identify small molecule agonists of H2AX - cell viability counter screen (AID 1224847; calls by dose curve; note: nearly all actives have a fitted effect of over 30% in size; note: potency is the fitted concentration of half-maximal effect). In short, it runs like this:
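Counter-screen for viability: CellTiter-Glo ATP luminescence read after 3 h compound treatment (15-point titration, 0.76% DMSO final) of CHO-K1 cells at 37C, with 30 min room-temperature reagent incubation.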

A short description of experiment [9]: qHTS assay to identify small molecule agonists of the hypoxia (HIF-1) signaling pathway (AID 1224846; active = well fitted activation curve with a large enough effect in the signal ratio in the repeat runs, not every such curve was filed as active; the % refers to the signal ratio). In short, it runs like this:
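HRE-bla ME-180 cells (beta-lactamase reporter under hypoxia response element) were plated at 2,000 cells/well in medium with 0.5% dialyzed FBS, rested 5 hrs, then given compounds in DMSO for 17 hrs at 37C, 5% CO2. Reporter induction was read with CCF4-AM FRET substrate.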

The nature of experiment [10]: qHTS assay to identify small molecule agonists of H2AX (AID 1224845; active = well fitted activation curve with a large enough effect in the signal ratio in the repeat runs, not every such curve was filed as active; the % refers to the signal ratio; note: potency is the fitted concentration of half-maximal effect). The gist of the method: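 Wild-type CHO-K1 cells, plated overnight, exposed 3hr at 37C to 15 concentrations (0.76% DMSO final). Lysed, then HTRF anti-pH2AX (S139) cryptate and anti-H2AX-d2 antibodies, 24 hr room temperature; 665/620 nm emission read.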

The structures appear in SMILES notation. Values joined by “and” are separate entries in the source; they are usually repeats but may differ in a detail not shown here. Identical values can stand only once. Records with an inconclusive call do not appear. Where a structure was tested more than once in an assay, its records may differ in their call. Active and inactive are the calls of the source. Unless noted, calls come from the whole dose curve; as a rule, active = well fitted curve in the direction sought with a large enough effect in the repeat runs; inconclusive = weak or mixed curves; inactive = no such curve, though single readings can be large; an effect the other way counts as inactive or inconclusive.
% is set by controls: 0 for no effect and ±100 for the full control effect.

In the case of `C=CC(=O)OCC(CC)(COC(=O)C=C)COC(=O)C=C`, the Potency is 20 µM (active) and 12.3 µM (active) in [1]; 15.8 µM (active) and 19.3 µM (active) in [2]; 25.2 µM (active) and 12.3 µM (active) in [4]; 3.56 µM (active) and 11 µM (active) in [5]; 35.6 µM (active) and 12.3 µM (active) in experiment [7]. Also, the activity change, positive = activation in experiment [3] (at 92.4 µM (top of the series)) was -82.1% (inactive) and -76.4% (inactive). The Potency result in [6] is “inactive”.
Regarding `O=[N+]([O-])c1ccc(Nc2ccccc2)cc1`, the Potency entry in experiment [1], in [4], in [6] and in experiment [7] was “inactive” each time. The Potency in experiment [8] is 80 µM (active); in [5], 24.7 µM (active) and 19.5 µM (active). Also, the activity change, positive = activation in experiment [3] (at 92.4 µM (top of the series)) is -30.2% (inactive) and -27.4% (inactive).
Turning to `CNC(=O)CSP(=S)(OC)OC`, the Potency entry in experiment [1], in [8], in experiment [4], in [5], in experiment [6] and in experiment [7] was “inactive” each time. The outcome in [9] was inactive.
Take `COP(=O)(NC(C)=O)SC` (centres undefined): the Potency result in experiment [1], in experiment [10], in experiment [8], in [4], in [5] and in experiment [7] was “inactive” in each case.
As for `CCC[CH2][Sn]([Cl])([CH2]CCC)[CH2]CCC`, the Potency in [1] was 310 nM (active) and 1.1 µM (active); in experiment [10], 358 nM (active) and 401 nM (active); in experiment [8], 637 nM (active) and 713 nM (active); in experiment [4], 1.55 µM (active) and 549 nM (active); in experiment [5], 347 nM (active) and 490 nM (active); in [7] it was 979 nM (active) and 347 nM (active).
For the compound `CC(C)(C#N)N=NC(C)(C)C#N`, the Potency entry in experiment [1], in [10], in experiment [8], in experiment [4], in experiment [5] and in experiment [6] was “inactive” in each case. The Potency result in experiment [7] was “inactive”.
For `CC[n+]1c(-c2ccccc2)c2cc(N)ccc2c2ccc(N)cc21`, the Potency in experiment [1] was 21.8 µM (active) and inactive; in [5], 4.34 µM (active) and 5.35 µM (active). Moreover, the Potency entry in experiment [8], in experiment [6] and in experiment [7] was “inactive” in each case.
Consider `COc1ccc(O)c(C(C)(C)C)c1`, for which the Potency result in experiment [1], in experiment [10], in experiment [8], in experiment [4], in experiment [5] and in experiment [7] was “inactive” throughout.
Turning to `CC(C)(O)C#N`, the Potency result in experiment [1], in experiment [10], in [8], in experiment [4], in experiment [5] and in experiment [6] was “inactive” in each case. Further, the Potency entry in [7] was “inactive”.
In the case of `CCOP(=S)(OCC)SCn1c(=O)oc2cc(Cl)ccc21`, the Potency result in experiment [1], in experiment [10], in experiment [4], in [6] and in experiment [7] was “inactive” in each case. In addition, the Potency in [5] is 29.5 µM (active).
In the case of `C[C@]12CCC(=O)C=C1CC[C@@H]1[C@@H]2CC[C@@]2(C)[C@H]1CC[C@]2(C)O`, the Potency entry in experiment [1], in [4] and in experiment [7] was “inactive” each time. For the same compound, the Potency in experiment [8] was 71.9 µM (active) and inactive; in experiment [5], 22.1 µM (active).
`CCCCCCCCCc1ccc(O)cc1`: the Potency in [1] was 39.3 µM (active) and 54.9 µM (active); in experiment [10], 102 µM (active) and 101 µM (active); in experiment [8], 90.7 µM (active) and 101 µM (active); in experiment [5], 9.87 µM (active) and 5.49 µM (active). Further, the Potency entry in [4], in experiment [6] and in [7] was “inactive” throughout.
For the compound `CC(C)=CC1C(C(=O)OCN2C(=O)C3=C(CCCC3)C2=O)C1(C)C` (centres undefined), the Potency entry in experiment [1], in experiment [10], in experiment [4], in experiment [5] and in experiment [7] was “inactive” throughout. In addition, the activity change, positive = activation is -16.7% (inactive) in [3] (at 42.5 µM (top of the series)) and -22.5% (inactive) in experiment [3] (at 92.4 µM (top of the series)).
For `CCOP(=S)(OCC)SCSC(C)(C)C`, the Potency result in experiment [1], in experiment [8], in experiment [4], in experiment [5], in [6] and in [7] was “inactive” each time.
On to `CC(C)(c1ccc(OCC2CO2)cc1)c1ccc(OCC2CO2)cc1` (centres undefined), for which the Potency entry in experiment [10], in experiment [8], in experiment [4], in experiment [5] and in [7] was “inactive” throughout. Besides, the result in experiment [9] was inactive. Moreover, the Potency in experiment [2] is 61.9 µM (active). Moreover, in experiment [3] (at 92.4 µM (top of the series)), the activity change, positive = activation is -61.1% (inactive) and -21.3% (inactive).
Take `O=C1C(Cl)=C(Cl)C(=O)c2ccccc21`: the Potency in experiment [1] was 7.79 µM (active); in [8] it was 22.6 µM (active) and 14.2 µM (active); in experiment [2] it was 24.4 µM (active) and inactive; in experiment [4], 24.6 µM (active) and 11 µM (active); in experiment [5], 6.19 µM (active) and 7.76 µM (active); in experiment [7], 34.8 µM (active) and 17.4 µM (active). For the same compound, the activity change, positive = activation in experiment [3] (at 92.4 µM (top of the series)) is -82.7% (inactive) and -46.9% (inactive). Further, the Potency entry in experiment [6] was “inactive”.
Regarding `CCCCCCCCCC(CC)c1ccc(S(=O)(=O)O)cc1` (centres undefined), the Potency result in experiment [10], in experiment [4] and in experiment [7] was “inactive” in each case. The Potency in experiment [5] was 39.3 µM (active) and inactive.
